# Source: the supplement of paper PMC3334620
# The full ranking holds about 33,000 sequences; the median of “E-score (-0.5 to 0.5)” is about -0.017, and the highest 2% start at about 0.3. Many of the other results were omitted from the sample, so the highest values are more common in it than they were.
# Target: T1, Sut1 (UniProt P53032)
# T1 sequence: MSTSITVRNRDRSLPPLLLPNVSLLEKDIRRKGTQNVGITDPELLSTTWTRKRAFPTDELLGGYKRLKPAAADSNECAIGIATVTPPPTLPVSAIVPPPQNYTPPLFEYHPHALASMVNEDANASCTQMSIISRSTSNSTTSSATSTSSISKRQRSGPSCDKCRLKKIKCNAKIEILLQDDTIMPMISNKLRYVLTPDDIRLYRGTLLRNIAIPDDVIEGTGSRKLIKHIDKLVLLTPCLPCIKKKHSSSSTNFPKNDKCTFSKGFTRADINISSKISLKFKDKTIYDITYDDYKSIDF
# Test: PBM E-score (8-mer binding enrichment) (E-score (-0.5 to 0.5)); higher = stronger / more preferred TF binding
# Conditions: protein concentration: 200 nM; construct: GST-full length
# Outline: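 Yeast transcription factors carrying a GST tag, as full-length proteins or DNA-binding domains, were produced by PURExpress in vitro transcription/translation. About 100-200 nM protein was applied to universal all-10-mer Agilent arrays, double-stranded by primer extension on fresh or once-stripped slides. Bound protein was detected with fluorescent anti-GST, and scans were normalised with masliner. The Universal PBM Analysis Suite gave each ungapped eight-base word, pooled with its reverse complement, an E-score, a modified Wilcoxon-Mann-Whitney statistic.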
row,Sequence,PBM E-score
1,CAATCTAG,-0.0129
2,CGATGAGC,-0.0442
3,AGGAGTAG,-0.0194
4,CCTGTCAA,-0.085
5,GCCGGCGA,0.0246
6,GGAGCGAA,0.0455
7,ACCTCGGA,0.404
8,ATCCGGCA,-0.166
9,GCAAGAGA,-0.196
10,ATATTTAC,0.282
11,ACAATTTC,0.0702
12,CTCCGTGC,0.321
13,AAGCTCCC,-0.156
14,GATGGTGC,-0.409
15,TCCCCGAA,0.228
16,ATCTCCCC,-0.285
17,ATGTCCGG,0.451
18,CCCCCGAA,-0.0826
19,CTCTCCGC,0.18
20,ACACCGGC,0.0168
21,TAATGAAA,0.154
22,TACCGGAA,0.298
23,AGACTCTG,-0.137
24,CTCGGACC,0.368
25,GAATTATC,0.0676

row,Sequence,PBM E-score
1,GCTTCCGA,0.303
2,ATACAATC,0.236
3,AAACAAAG,0.322
4,CTAGTTGC,-0.0129
5,GCGAACGA,0.0664
6,CAAGCAAC,-0.124
7,AGATTAAT,0.222
8,CAAACTCG,-0.013
9,AACGGACC,0.191
10,CTAACTAG,0.302
11,ATTAATTA,0.188
12,AATGCTTG,-0.238
13,ATCGGACA,0.257
14,ATCCGGTC,-0.00108
15,CCGGAACC,0.185
16,GCACCTTA,-0.00495
17,ACTTGGTC,0.183
18,AAATCCGT,0.149
19,GCTCCCAC,-0.109
20,AACCAGCT,-0.0518
21,CTATAACC,-0.00144
22,AACTACAT,0.141
23,CTAATTTC,0.299
24,GAACCCTC,-0.17
25,AGTAATAG,0.063

row,Sequence,PBM E-score
1,CAACGGAC,0.291
2,AAAAAGTA,0.125
3,CGCGCACC,-0.0354
4,CAGGTTGC,-0.135
5,ATTTCAAA,0.219
6,AATCCGTG,-0.153
7,ATGAGTCA,-0.0351
8,TGATCGCA,-0.221
9,ATTAATTG,0.187
10,ACTCGGAA,0.323
11,AGCAGAAA,0.175
12,ATGCAGCC,-0.0379
13,GCCCATGA,-0.222
14,AATCGGCG,-0.0941
15,CATCTAAG,-0.107
16,ATTAAATC,0.191
17,CGGGAGAG,-0.0788
18,ACACTTCA,0.0715
19,AATTGTCT,-0.0132
20,CTCGCCTA,-0.0978
21,CTACGGAA,0.0897
22,GAGGCATA,0.0426
23,GATTCCCA,-0.188
24,CGGTGAGA,0.0413
25,ATGGTCGG,0.0544

row,Sequence,PBM E-score
1,ACCAACAA,0.299
2,GATAAATC,0.26
3,AGTTTTTA,0.175
4,TCCGGACA,0.415
5,TAGCATCA,-0.0462
6,AGGATACT,-0.0531
7,CTTATATA,0.334
8,CTTCTTCA,-0.102
9,ATCCGTAC,0.178
10,GACACCGC,-0.0517
11,ACGGACGA,0.1
12,TAGCGTCA,-0.116
13,ACTATATC,0.209
14,CGACTCCA,-0.132
15,CGGAGCTC,0.414
16,GAATATGC,0.0981
17,AAATATCA,0.161
18,CACTATCA,-0.0232
19,ATATATAT,0.302
20,CAAATCGG,0.0756
21,ACCTGTGG,-0.141
22,AAAAAAAA,0.228
23,CGTACTAC,0.0559
24,CGACGAAA,0.0757
25,CACTCCGA,0.471

row,Sequence,PBM E-score
1,CATACGGG,-0.186
2,ATCCGTGA,-0.119
3,CAACGGGA,0.0235
4,CTCCGCGA,0.35
5,GTTTAACA,-0.00835
6,CCTAATTA,0.039
7,ATTCGTAC,0.154
8,CTTATTTC,0.207
9,AGCCTTCG,-0.203
10,CCAAGGGG,-0.143
11,GGCTGTAC,-0.0774
12,AACCGTCA,-0.0173
13,AAGGGTCT,-0.114
14,AGCTCCAA,0.0776
15,AAGGTTGA,0.0981
16,AGCCGGAT,0.125
17,GGCAAACA,-0.119
18,AGGCTACG,-0.345
19,ACTCCGTG,0.473
20,AAATAATT,0.338
21,CTATTGAA,0.226
22,CGCGACAG,-0.283
23,AAGCCCTC,-0.213
24,CTACGGAC,0.169
25,CGGAGTGA,0.451

row,Sequence,PBM E-score
1,CACCGATA,0.04
2,ACCCCGAT,0.342
3,CTCCGTTC,0.32
4,CATATTGG,0.112
5,CGCCGGGC,0.00809
6,ACACCGCA,0.0401
7,CTCGGATC,0.204
8,GCGTCTAA,-0.155
9,CCAAATCC,0.0309
10,CACCGGAA,0.361
11,AACTTATG,0.0687
12,CGTTGCGC,-0.153
13,ATCATTAG,0.0427
14,CGGAGTAC,0.487
15,CCCGGAGA,0.374
16,GGCTGACC,-0.205
17,AGAAATGC,0.048
18,AGTTTTAA,0.341
19,CCGGAACG,0.202
20,CTACGGAG,0.381
21,CGACAGCA,-0.0542
22,ACTCGGCG,0.0415
23,CGGATAAC,0.264
24,CGGAATAC,0.325
25,CTACTATA,0.281

row,Sequence,PBM E-score
1,ATATAAAC,0.227
2,AACTCACT,-0.151
3,GATATACA,0.194
4,AGTCCGGG,0.485
5,ACGCACTA,-0.0472
6,CACCCCGG,0.0471
7,AACGGACT,0.444
8,CGATTGAG,-0.0533
9,ATACAAAG,0.119
10,CCCAGCCG,-0.222
11,TCACTTCA,-0.0869
12,CACTTTAA,0.157
13,ACTCGCTA,0.0713
14,CGACTCCG,0.47
15,GGCCGGCA,0.00533
16,CGTACGAG,-0.098
17,AAATCGGT,0.0195
18,ATATTTAA,0.303
19,GTCCGACA,0.366
20,AAGCCAGG,-0.253
21,CCGATAAA,0.343
22,CCGGAATA,0.294
23,ATAGCCCC,-0.325
24,GACTCGCC,-0.158
25,CGTACTCA,0.0162

row,Sequence,PBM E-score
1,TGAATTCA,0.0862
2,CGCGCCTC,0.0917
3,ACAAATAT,0.339
4,CATTCCGG,0.194
5,AACCCCTC,-0.198
6,AAGCACGC,-0.122
7,ATACGGAC,0.374
8,ACGTACTA,-0.0235
9,CTCGCCCC,-0.298
10,ATCTCTCC,-0.0902
11,CTCTGTGA,-0.105
12,CGTTGACC,-0.224
13,ATGACGTA,0.0909
14,GGCCAGCA,-0.168
15,AATATATC,0.322
16,CCGAAAAC,0.164
17,CTCCTCCA,-0.147
18,CATAACAA,0.179
19,CCATACAA,0.0626
20,CTCCCGGA,0.232
21,AAGTCCCT,-0.131
22,AATGTATA,0.298
23,AGAACCTG,-0.0844
24,AATCTCCC,-0.268
25,GAAACTCA,0.0707

row,Sequence,PBM E-score
1,TAAAAACA,0.188
2,CCGCGGAA,0.253
3,GCGGACCA,0.175
4,ACGGACTG,0.22
5,ATTTTACC,0.352
6,TCCCCCGA,-0.141
7,AGTTTAAA,0.335
8,GAAATCCC,-0.0066
9,ATCCGCAC,-0.0365
10,CTATATAC,0.287
11,AAACGGAA,0.331
12,TGCCGGAA,0.188
13,CTTTCCGA,0.226
14,AAATGTAT,0.304
15,CTCCGAGC,0.437
16,CGTCCGCC,-0.124
17,GGGACTCA,-0.288
18,GCGCCTCA,-0.0448
19,ACGGACAG,-0.0929
